What all share (conditions): mRNA level, 48 h; actives raise or lower the signal
Read-out in experiment [1]: Cytochrome P450 (CYP24A1), CYP24A1 (gene 1591)
The experiment in a line: LTEA_HepaRG_CYP24A1: Life Technologies and Expression Analysis (LTEA) Assay for Cytochrome P450 (CYP24A1) using HepaRG (AID 2283478). The method in brief:
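qRT-PCR read-out: CYP24A1 transcript levels normalized to three housekeeping genes, bidirectional curve fits against 0.5% DMSO baseline. Human HepaRG cells treated 48 h with chemicals at eight concentrations from 100 uM in half-log steps.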

Read-out in experiment [2]: Cytochrome P450 (CYP1A2), CYP1A2 (gene 1544)
The experiment in a line: LTEA_HepaRG_CYP1A2: Life Technologies and Expression Analysis (LTEA) Assay for Cytochrome P450 (CYP1A2) using HepaRG (AID 2283479). Put shortly: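 HepaRG, 48 h exposure, top 100 uM, half-log 8-pt, 0.5% DMSO vehicle, duplicates. Readout: TaqMan qRT-PCR of CYP1A2 mRNA, housekeeping-normalized (ACTB/GAPDH/POLR2A). Gain/loss fit relative to DMSO baseline.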

Read-out in experiment [3]: cysteine-aspartic acid protease (CASP8), CASP8 (gene 841)
The experiment in a line: LTEA_HepaRG_CASP8: Life Technologies and Expression Analysis (LTEA) Assay for cysteine-aspartic acid protease (CASP8) using HepaRG (AID 2283480). Put shortly:
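HepaRG, 48 h exposure, duplicate wells; 8 conc, half-log from 100 uM, 0.5% DMSO. Serum-free induction medium. CASP8 mRNA by TaqMan qRT-PCR, norm. ACTB/GAPDH/POLR2A; gain/loss fitted vs DMSO.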

Read-out in experiment [4]: Cytochrome P450 (CYP2B6), CYP2B6 (gene 1555)
As to the kind of experiment: LTEA_HepaRG_CYP2B6: Life Technologies and Expression Analysis (LTEA) Assay for Cytochrome P450 (CYP2B6) using HepaRG (AID 2283481). Put shortly: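 Read-out is CYP2B6 mRNA by TaqMan qRT-PCR, normalized to three housekeeping genes and fitted bidirectionally against 0.5% DMSO baseline. Human HepaRG cells received test chemicals for 48 h, top concentration 100 uM, half-log dilutions.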

Read-out in experiment [5]: Cytochrome P450 2C19 (Homo sapiens) (UniProt P33261)
As to the kind of experiment: LTEA_HepaRG_CYP2C19: Life Technologies and Expression Analysis (LTEA) Assay for CYP2C19 using HepaRG (AID 2283482). Put shortly:
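HepaRG, 48 h chemical exposure, 8-pt half-log series from 100 uM in 0.5% DMSO, duplicates. Readout: CYP2C19 mRNA by TaqMan qRT-PCR, housekeeping-normalized. Bidirectional fit vs DMSO baseline; phenobarbital 1mM as induction control.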

Read-out in experiment [6]: CYP2C8 (gene 1558)
As to the kind of experiment: LTEA_HepaRG_CYP2C8: Life Technologies and Expression Analysis (LTEA) Assay for CYP2C8 using HepaRG (AID 2283483). Put shortly:
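CYP2C8 mRNA induction or loss, by qRT-PCR normalized to ACTB/GAPDH/POLR2A, is read in HepaRG cells after 48 h treatment. Concentrations run from 100 uM down in half-log dilutions, with 0.5% DMSO as vehicle and baseline.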

Read-out in experiment [7]: CYP2C9 (gene 1559)
As to the kind of experiment: LTEA_HepaRG_CYP2C9: Life Technologies and Expression Analysis (LTEA) Assay for CYP2C9 using HepaRG (AID 2283484). The method in brief: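 Cells plated 48 h, switched to serum-free induction medium, then treated in duplicate for 48 h at eight concentrations (max 100 uM, 0.5% DMSO). RNA then analysed by qRT-PCR for CYP2C9; curves fitted in both directions relative to DMSO.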

Read-out in experiment [8]: CYP2E1 (gene 1571)
As to the kind of experiment: LTEA_HepaRG_CYP2E1: Life Technologies and Expression Analysis (LTEA) Assay for CYP2E1 using HepaRG (AID 2283485). Put shortly:
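Human liver line HepaRG, plated 48 h, then serum-free induction medium + chemical x 48 h; 8-pt CRC from 100 uM, half-log, 0.5% DMSO, n=2. Readout: CYP2E1 mRNA qRT-PCR vs ACTB/GAPDH/POLR2A; bidirectional fit vs DMSO.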

Read-out in experiment [9]: Cytochrome P450 3A4 (Homo sapiens) (UniProt P08684)
The experiment in a line: LTEA_HepaRG_CYP3A4: Life Technologies and Expression Analysis (LTEA) Assay for CYP3A4 using HepaRG (AID 2283487). Put shortly: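 HepaRG, 48 h exposure, 8-pt CRC from 100 uM (half-log), 0.5% DMSO, duplicates; serum-free induction medium. Readout: CYP3A4 mRNA, qRT-PCR, ACTB/GAPDH/POLR2A normalization. Bidirectional fit vs DMSO.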

Read-out in experiment [10]: DNA damage-inducible transcript 3 (DDIT3), DDIT3 (gene 1649)
As to the kind of experiment: LTEA_HepaRG_DDIT3: Life Technologies and Expression Analysis (LTEA) Assay for DNA damage-inducible transcript 3 (DDIT3) using HepaRG (AID 2283488). Put shortly:
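HepaRG plated 48 h, switched to serum-free induction medium, dosed 48 h (100 uM top, half-log, 8 pts, 0.5% DMSO, n=2); RNA isolated; DDIT3 by qRT-PCR; bidirectional curve fit vs DMSO.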

Read-out in experiment [11]: Pro-epidermal growth factor (Homo sapiens) (UniProt P01133)
As to the kind of experiment: LTEA_HepaRG_EGF: Life Technologies and Expression Analysis (LTEA) Assay for Epidermal growth factor (EGF) using HepaRG (AID 2283489). The method in brief: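 qRT-PCR readout of EGF transcript after 48 h chemical exposure of HepaRG cells; eight concentrations from 100 uM down in half-log steps, duplicate wells, 0.5% DMSO vehicle. Bidirectional curve fitting against DMSO baseline.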

Read-out in experiment [12]: Early growth response protein 1 (EGR1) transcription factor, EGR1 (gene 1958)
As to the kind of experiment: LTEA_HepaRG_EGR1: Life Technologies and Expression Analysis (LTEA) Assay for Early growth response protein 1 (EGR1) transcription factor using HepaRG (AID 2283490). The method in brief:
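Read-out is EGR1 mRNA level by qRT-PCR, normalized to three housekeeping genes and analysed for gain or loss of signal against 0.5% DMSO. Source cells: human HepaRG, treated 48 h at up to 100 uM in half-log dilutions.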

Read-out in experiment [13]: Ezrin (EZR), EZR (gene 7430)
The experiment in a line: LTEA_HepaRG_EZR: Life Technologies and Expression Analysis (LTEA) Assay for Ezrin (EZR) using HepaRG (AID 2283491). The method in brief: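 Read-out is EZR transcript level by qRT-PCR, normalized to three housekeeping genes and fitted bidirectionally against the DMSO control. Human HepaRG cells received test chemicals for 48 h at eight half-log concentrations up to 100 uM in 0.5% DMSO.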

Read-out in experiment [14]: Cytochrome P450 3A7 (Homo sapiens) (UniProt P24462)
As to the kind of experiment: LTEA_HepaRG_CYP3A7: Life Technologies and Expression Analysis (LTEA) Assay for CYP3A7 using HepaRG (AID 2283492). The method in brief:
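CYP3A7 transcript levels were read by TaqMan qRT-PCR on Fluidigm arrays after 48 h chemical exposure of human HepaRG cells, with housekeeping-gene normalisation. Eight half-log concentrations up to 100 uM in 0.5% DMSO were tested in duplicate.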

Read-out in experiment [15]: CYP3A5 (gene 1577)
The experiment in a line: LTEA_HepaRG_CYP3A5: Life Technologies and Expression Analysis (LTEA) Assay for CYP3A5 using HepaRG (AID 2283493). Put shortly: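 HepaRG plated 48 h, switched to serum-free induction medium, chemicals added 48 h (max 100 uM, half-log, 0.5% DMSO). RNA isolated; CYP3A5 by TaqMan qRT-PCR. Gain/loss vs DMSO.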

Read-out in experiment [16]: Fatty Acid-Binding Protein 1 (FABP1), FABP1 (gene 2168)
As to the kind of experiment: LTEA_HepaRG_FABP1: Life Technologies and Expression Analysis (LTEA) Assay for Fatty Acid-Binding Protein 1 (FABP1) using HepaRG (AID 2283494). Put shortly: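 HepaRG, 48 h post-plating switched to serum-free induction medium, then dosed 48 h (duplicate, 8 pts, ≤100 uM, 0.5% DMSO). RNA → Fluidigm TaqMan qRT-PCR, FABP1 normed to ACTB/GAPDH/POLR2A. Bidirectional curve fit vs DMSO.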

Read-out in experiment [17]: Cytochrome P450 7A1 (Homo sapiens) (UniProt P22680)
The experiment in a line: LTEA_HepaRG_CYP7A1: Life Technologies and Expression Analysis (LTEA) Assay for Cytochrome P450 7A1 (CYP7A1) using HepaRG (AID 2283496). The method in brief:
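HepaRG cells plated 48 h, then switched to serum-free induction medium and exposed in duplicate for 48 h to 8-point half-log series from 100 uM in 0.5% DMSO. CYP7A1 mRNA by qRT-PCR (TaqMan), normalized to ACTB/GAPDH/POLR2A; bidirectional fit versus DMSO.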

Read-out in experiment [18]: Glutathione S-Transferase (GSTA2), GSTA2 (gene 2939)
The experiment in a line: LTEA_HepaRG_GSTA2: Life Technologies and Expression Analysis (LTEA) Assay for Glutathione S-Transferase (GSTA2) using HepaRG (AID 2283497). Put shortly:
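HepaRG, 48 h dosing, 8-pt half-log CRC from 100 uM, 0.5% DMSO vehicle, n=2; RNA → Fluidigm TaqMan qRT-PCR; GSTA2 vs ACTB/GAPDH/POLR2A; gain/loss fit vs DMSO.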

Read-out in experiment [19]: CYP4A11 (gene 1579)
The experiment in a line: LTEA_HepaRG_CYP4A11: Life Technologies and Expression Analysis (LTEA) Assay for CYP4A11 using HepaRG (AID 2283486). Put shortly:
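CYP4A11 transcript levels were quantified by TaqMan qRT-PCR after HepaRG human liver cells were treated for 48 hours with test chemicals (top 100 uM, half-log dilutions, 0.5% DMSO). Gain or loss of signal was fitted relative to DMSO.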

Read-out in experiment [20]: Cytochrome P450 4A22 (Homo sapiens) (UniProt Q5TCH4)
As to the kind of experiment: LTEA_HepaRG_CYP4A22: Life Technologies and Expression Analysis (LTEA) Assay for Cytochrome P450 4A22 (CYP4A22) using HepaRG (AID 2283495). The method in brief:
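HepaRG, 48 h post-plating -> serum-free induction medium; dosed 48 h, duplicate, 8 conc. (100 uM top, half-log), 0.5% DMSO. Readout: CYP4A22 mRNA by qRT-PCR, ACTB/GAPDH/POLR2A normalization; gain/loss fit relative to DMSO.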

For orientation: AC50 means the concentration giving half of the maximal activity seen.

Activity calls are given as the source filed them. How the source made its calls: active means hit-call score of the fitted dose curve at least 0.9, where 1 is the maximum; inactive means score below 0.9.

Sequence of Cytochrome P450 2C19 (Homo sapiens) (P33261 whole entry, looked up): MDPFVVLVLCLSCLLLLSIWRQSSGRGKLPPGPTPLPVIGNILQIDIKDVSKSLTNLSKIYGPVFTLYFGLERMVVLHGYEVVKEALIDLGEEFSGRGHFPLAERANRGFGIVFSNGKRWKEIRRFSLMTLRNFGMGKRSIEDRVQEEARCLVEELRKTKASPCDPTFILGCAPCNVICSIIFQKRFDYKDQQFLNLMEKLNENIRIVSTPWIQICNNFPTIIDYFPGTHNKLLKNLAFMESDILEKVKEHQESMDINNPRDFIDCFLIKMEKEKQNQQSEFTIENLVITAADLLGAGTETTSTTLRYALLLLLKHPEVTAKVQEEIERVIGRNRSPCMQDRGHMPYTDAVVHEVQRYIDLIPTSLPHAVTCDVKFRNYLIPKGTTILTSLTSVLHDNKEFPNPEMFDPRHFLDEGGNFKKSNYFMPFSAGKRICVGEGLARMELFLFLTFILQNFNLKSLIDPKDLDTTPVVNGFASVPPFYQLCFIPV
Sequence of Cytochrome P450 3A7 (Homo sapiens) (P24462 whole entry, looked up): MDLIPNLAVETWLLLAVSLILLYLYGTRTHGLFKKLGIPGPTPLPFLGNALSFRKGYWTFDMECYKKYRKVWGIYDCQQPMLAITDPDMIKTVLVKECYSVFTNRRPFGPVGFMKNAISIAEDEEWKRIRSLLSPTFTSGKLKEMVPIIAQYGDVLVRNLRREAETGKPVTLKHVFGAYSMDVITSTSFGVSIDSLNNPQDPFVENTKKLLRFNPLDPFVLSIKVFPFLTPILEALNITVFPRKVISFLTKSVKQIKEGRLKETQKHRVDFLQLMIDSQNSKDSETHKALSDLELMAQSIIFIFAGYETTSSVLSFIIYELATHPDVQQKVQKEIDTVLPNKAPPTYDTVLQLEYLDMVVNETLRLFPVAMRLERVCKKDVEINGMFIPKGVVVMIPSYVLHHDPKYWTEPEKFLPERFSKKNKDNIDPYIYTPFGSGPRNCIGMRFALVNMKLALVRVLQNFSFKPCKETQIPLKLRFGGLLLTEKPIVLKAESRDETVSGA
Sequence of Cytochrome P450 3A4 (Homo sapiens) (P08684 whole entry, looked up): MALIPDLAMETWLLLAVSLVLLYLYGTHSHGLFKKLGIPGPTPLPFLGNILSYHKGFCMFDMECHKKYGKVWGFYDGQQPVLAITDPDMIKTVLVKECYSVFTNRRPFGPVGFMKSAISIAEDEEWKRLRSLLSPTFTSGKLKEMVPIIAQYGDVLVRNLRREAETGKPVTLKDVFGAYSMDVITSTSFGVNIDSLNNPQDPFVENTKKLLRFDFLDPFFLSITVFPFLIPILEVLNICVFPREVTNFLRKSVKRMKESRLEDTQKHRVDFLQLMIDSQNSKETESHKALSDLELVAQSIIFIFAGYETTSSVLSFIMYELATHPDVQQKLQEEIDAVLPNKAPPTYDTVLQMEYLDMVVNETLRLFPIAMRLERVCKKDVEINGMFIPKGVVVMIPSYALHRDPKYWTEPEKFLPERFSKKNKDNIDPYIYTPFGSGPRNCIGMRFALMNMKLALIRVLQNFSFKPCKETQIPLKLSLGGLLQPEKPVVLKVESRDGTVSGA

With `O=NO`, the outcome in [1], in [2], in [3], in [4], in experiment [5] and in experiment [6] was inactive. Also, the compound was called inactive in experiment [7], in [8], in experiment [9], in experiment [10], in experiment [11] and in experiment [12]. In addition, the compound was called inactive in experiment [13], in experiment [14], in [15], in experiment [16], in [17] and in experiment [18].
With `NCCOCCOCCN`, the outcome in [1], in experiment [2], in experiment [3], in [4], in experiment [5] and in experiment [6] was inactive. In addition, the result in experiment [7], in [8], in experiment [19], in experiment [9], in experiment [10] and in [11] was inactive. Further, the call in experiment [12], in experiment [13], in experiment [14], in experiment [15], in experiment [16] and in experiment [17] was inactive. Besides, the compound was classed as inactive in [18].
Take `O=C(N[C@@H](c1ccccc1)[C@@H]1CCCCN1)c1cccc(C(F)(F)F)c1Cl`: the call in experiment [1], in experiment [2], in [6], in [11], in experiment [13] and in [14] was inactive. In addition, the AC50 in experiment [3] is 82.8 µM (active); in [4], 32.7 µM (active); in [5], 78.8 µM (active); in experiment [7] it was 36.1 µM (active); in experiment [8] it was 13.1 µM (active); in experiment [9] it was 86.9 µM (active). Besides, the AC50 was 50 µM (active) in experiment [10]; 83.3 µM (active) in experiment [12]; 90.6 µM (active) in experiment [15]; 33.2 µM (active) in [16]; 23.1 µM (active) in [20]; 21.3 µM (active) in experiment [17]. Besides, in experiment [18], the AC50 was 76.6 µM (active).
Consider `CCOCCOCCO`, for which the compound was called inactive in [1], in experiment [2], in [3], in [4], in [5] and in experiment [6]. For the same compound, the result in [7], in [8], in [19], in [9], in experiment [10] and in experiment [11] was inactive. The compound was called inactive in experiment [12], in [13], in experiment [14], in experiment [15], in experiment [16] and in experiment [20]. The compound was classed as inactive in experiment [17] and in [18].
As for `O=C(O)CN(CC(=O)O)CC(=O)O`, the result in [1], in experiment [3], in experiment [4], in experiment [5], in [6] and in experiment [7] was inactive. Moreover, the compound was classed as inactive in experiment [8], in [19], in experiment [9], in [10], in experiment [12] and in experiment [13]. The result in experiment [14], in [15], in [16], in [17] and in experiment [18] was inactive. Also, the AC50 in [2] was 45.8 µM (active).
In the case of `CC(=O)OC1CC(C)OC(C)O1` (stereo not drawn), the compound was called inactive in [1], in [3], in experiment [4], in [5], in experiment [6] and in experiment [7]. In addition, the compound was classed as inactive in experiment [8], in experiment [19], in experiment [9], in experiment [10], in experiment [12] and in [13]. Further, the compound was called inactive in [14], in experiment [15], in [16], in [20], in [17] and in experiment [18]. Further, the AC50 in experiment [2] was 50 µM (active).

For the origin of these results see PubChem BioAssay (EPA / NIEHS).
